Laboratory results as given in the supplement of paper PMC7156485.

Tested on: HCC1569
Test: H1.0 immunofluorescence intensity relative to DMSO (% of DMSO); higher = stronger H1.0 induction, active = 140 or more
Settings: concentration: 10 µM; 24 h
In short: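 For HCC1569 and TDF cells, compounds at 10 µM were applied for 24 h at 37 °C in triplicate in 384-well plates. Cells were fixed in 3.7% formaldehyde, stained for H1.0 and with DAPI, and imaged at ×10 over six fields per well. The endpoint, H1.0 nuclear intensity or cell number, is shown as percent of the plate control using the median of replicates. Positional effects were smoothed for HCC1569 only.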
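Note: TDF is a line of transformed human dermal fibroblasts of mesenchymal origin.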

H1.0 immunofluorescence intensity, inactive:
CCOC(=O)C(CCc1ccccc1)NC(C)C(=O)N1C(C(=O)O)CC2CCCC21 (stereo not drawn) [Ramipril] 111
C[N+](C)(C)CCOC(N)=O.[Cl-] [Carbachol] 96.9
CCCCCC(CC(=O)NO)C(=O)NC(C(=O)N1CCCC1CO)C(C)C (stereo not drawn) [Actinonin] 111
CS(=O)(=O)CCNCc1nc(-c2ccc3ncnc(Nc4ccc(OCc5cccc(F)c5)c(Cl)c4)c3c2)cs1.Cl.Cl 136
CCn1cc(C(=O)O)c(=O)c2ccc(Cc3ccccc3)nc21 [Amfonelic acid] 95.4
CC(O)(P(=O)([O-])O)P(=O)([O-])O [Etidronate] 111
NC(=O)NO [Hydroxyurea] 91.8
CNc1nccc(-c2cccnc2Oc2cc(C(=O)Nc3cccc(C(F)(F)F)c3)ccc2C)n1 102
COC(=O)Nc1nc2ccc(C(=O)c3ccccc3)cc2[nH]1 [Mebendazol] 127
CCOC(=O)c1cnc2c(cnn2CC)c1NN=C(C)C.Cl [Etazolate hydrochloride] 99.5
Cc1ccc(S(=O)(=O)NC(Cc2ccccc2)C(=O)CCl)cc1 [N-p-Tosyl-L-phenylalanine chloromethyl ketone] 113
Cl.NO [Hydroxylamine hydrochloride] 89.7
CC(=O)NC(CS)C(=O)O (stereo not drawn) [N-Acetyl-Cysteine] 90.6
